“And” between values parts separate entries of the source, which are not always exact repeats. Equal entries are not always repeated. In all, about 5,500 compounds went through this assay and about 2,000 (36%) were called active. Not shown: some 18% with an inconclusive outcome. No stated cut-off is given here; in the data, active means normalized growth mostly below about 0.91 (no sharp cut-off); inconclusive means no clear call, values can overlap the other calls; inactive means mostly above about 0.92. The list shows a part of the results.
Test: chemical genetic growth profiling, strain panel (AID 1159580);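 further: tested at 20 µM; growth read once vehicle control cultures reached saturation at 30 °C; 1 = growth at the plate median or of vehicle wells; lower values mean less growth of the strain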
Conditions: S. cerevisiae deletion strains, growth OD

Measured: normalized growth

COc1cc(C(C)=O)cc(OC)c1O
inactive: locus YAL013W, strain DEP1, active compounds read low 0.991 | locus YAL021C, strain ccr4, active compounds read low 1.04 | locus YAL026C, strain drs2, active compounds read low 1.03 | locus YAL030W, strain snc1, active compounds read low 1.01 | locus YBL061C, strain skt5, active compounds read low 1.03 | locus YBR009C, strain hhf1, active compounds read low 1.04 | locus YBR021W, strain FUR4, active compounds read low 1.01 | locus YBR023C, strain chs3, active compounds read low 1.03 | locus YBR171W, strain sec66, active compounds read low 1.03 | locus YBR229C, strain ROT2, active compounds read low 0.998 | locus YBR231C, strain swc5, active compounds read low 1.02 | locus YBR279W, strain paf1, active compounds read low 1.02 | locus YCL011C, strain gbp2, active compounds read low 1.03 | locus YCL016C, strain dcc1, active compounds read low 1.02 | locus YCL029C, strain bik1, active compounds read low 1 | locus YCL061C, strain MRC1, active compounds read low 1.02 | locus YCL069W, strain vba3, active compounds read low 1.01 | locus YCR088W, strain abp1, active compounds read low 1.02 | locus YDL005C, strain med2, active compounds read low 1.02 | locus YDL035C, strain GPR1, active compounds read low 0.993 | locus YDL040C, strain nat1, active compounds read low 1.01 | locus YDL074C, strain BRE1, active compounds read low 1.04 | locus YDL101C, strain DUN1, active compounds read low 1.01 | locus YDL134C, strain PPH21, active compounds read low 0.991 | locus YDL185W, strain tfp1, active compounds read low 1 | locus YDL192W, strain arf1, active compounds read low 0.99 | locus YDR001C, strain nth1, active compounds read low 1.01 | locus YDR069C, strain doa4, active compounds read low 1.04 | locus YDR101C, strain arx1, active compounds read low 1.01 | locus YDR137W, strain rgp1, active compounds read low 1.08 | locus YDR150W, strain NUM1, active compounds read low 0.978 | locus YDR159W, strain sac3, active compounds read low 1.05 | locus YDR162C, strain NBP2, active compounds read low 0.986 | locus YDR195W, strain ref2 1.05 | locus YDR297W, strain sur2, active compounds read low 1.02 | locus YDR318W, strain mcm21, active compounds read low 0.991 | locus YDR334W, strain swr1, active compounds read low 1.02 | locus YDR335W, strain msn5, active compounds read low 1.02 | locus YDR388W, active compounds read low 0.994 | locus YDR392W, strain spt3, active compounds read low 0.971 | locus YDR502C, strain sam2, active compounds read low 1.01 | locus YEL003W, strain gim4, active compounds read low 1.04 | locus YEL037C, strain rad23, active compounds read low 1.02 | locus YEL061C, strain CIN8 (second series), active compounds read low 1.03 | locus YEL061C, strain CIN8, active compounds read low 0.999 | locus YER015W, strain faa2, active compounds read low 1.02 | locus YER016W, strain bim1, active compounds read low 1.01 | locus YER110C, active compounds read low 1 | locus YER111C, strain swi4, active compounds read low 1.03 | locus YER155C, strain BEM2 (second series), active compounds read low 1.03 | locus YER155C, strain BEM2, active compounds read low 0.994 | locus YER167W, strain BCK2, active compounds read low 0.977 | locus YFR010W, strain ubp6, active compounds read low 1.03 | locus YGL078C, strain dbp3, active compounds read low 0.998 | locus YGL086W, strain mad1, active compounds read low 1.02 | locus YGL167C, strain pmr1, active compounds read low 1.03 | locus YGL173C, strain kem1, active compounds read low 1.04 | locus YGL227W, strain vid30, active compounds read low 1.03 | locus YGL240W, strain doc1, active compounds read low 1.04 | locus YGL248W, strain PDE1, active compounds read low 0.998 | locus YGL253W, strain hxk2, active compounds read low 1.02 | locus YGR135W, strain pre9, active compounds read low 0.994 | locus YGR252W, strain gcn5, active compounds read low 1.02 | locus YHR013C, strain ard1, active compounds read low 1.02 | locus YHR027C, strain rpn1, active compounds read low 1.02 | locus YHR030C, strain SLT2, active compounds read low 1 and 0.985 | locus YHR079C, strain IRE1 (second series), active compounds read low 0.999 | locus YHR079C, strain IRE1, active compounds read low 0.983 | locus YHR094C, strain hxt1, active compounds read low 1 | locus YHR129C, strain ARP1, active compounds read low 1.01 | locus YHR142W, strain chs7, active compounds read low 1.03 | locus YHR200W, strain rpn10, active compounds read low 0.993 | locus YIL066C, strain RNR3, active compounds read low 0.983 | locus YIL073C, strain SPO22, active compounds read low 0.998 | locus YIL125W, strain kgd1, active compounds read low 0.997 | locus YIR030C, strain dcg1, active compounds read low 1.01 | locus YJL092W, strain hpr5, active compounds read low 1.02 | locus YJL095W, strain BCK1 (second series), active compounds read low 1.01 | locus YJL095W, strain BCK1, active compounds read low 1.05 and 0.999 | locus YJL115W, strain asf1, active compounds read low 1.02 | locus YJL129C, strain trk1, active compounds read low 1.05 | locus YJL134W, strain LCB3, active compounds read low 0.993 | locus YJL154C, strain vps35, active compounds read low 1.01 | locus YJL164C, strain tpk1, active compounds read low 1 | locus YJL166W, strain qcr8, active compounds read low 1.04 | locus YJL168C, strain set2, active compounds read low 0.997 | locus YJL187C, strain SWE1 (second series), active compounds read low 1.02 | locus YJL187C, strain SWE1, active compounds read low 1.02 | locus YJR043C, strain POL32, active compounds read low 0.981 | locus YJR066W, strain TOR1, active compounds read low 0.963 | locus YKL009W, strain mrt4, active compounds read low 1.05 | locus YKL068W, active compounds read low 0.993 | locus YKL085W, strain MDH1 (second series), active compounds read low 0.986 | locus YKL085W, strain MDH1, active compounds read low 0.986 | locus YKL160W, strain elf1, active compounds read low 1.03 | locus YKL190W, strain CNB1, active compounds read low 1.01 | locus YKR001C, strain vps1, active compounds read low 0.987 | locus YKR026C, strain gcn3, active compounds read low 0.995 | locus YKR091W, strain srl3, active compounds read low 1.02 | locus YLL001W, strain dnm1, active compounds read low 1.01 | locus YLL026W, active compounds read low 1.02 | locus YLL041C, strain sdh2, active compounds read low 1.02 | locus YLR027C, strain aat2, active compounds read low 1.01 | locus YLR039C, strain RIC1, active compounds read low 1.02 | locus YLR058C, strain SHM2, active compounds read low 0.998 | locus YLR102C, strain apc9, active compounds read low 1 | locus YLR113W, strain HOG1, active compounds read low 0.981 | locus YLR221C, strain rsa3, active compounds read low 1.04 | locus YLR258W, strain gsy2, active compounds read low 1.03 | locus YLR262C, strain YPT6 (second series), active compounds read low 1.07 | locus YLR262C, strain YPT6, active compounds read low 1.07 | locus YLR268W, strain sec22, active compounds read low 1.05 | locus YLR320W, strain mms22, active compounds read low 1.04 | locus YLR330W, strain CHS5, active compounds read low 0.988 | locus YLR342W, strain FKS1 (second series), active compounds read low 1 | locus YLR342W, strain FKS1, active compounds read low 1.02 | locus YLR357W, strain rsc2, active compounds read low 1.06 | locus YLR370C, strain arc18, active compounds read low 1.02 | locus YLR371W, strain rom2, active compounds read low 1.01 | locus YLR384C, strain iki3, active compounds read low 1.01 | locus YLR418C, strain cdc73, active compounds read low 0.967 | locus YML016C, strain PPZ1, active compounds read low 1.01 | locus YML032C, strain rad52, active compounds read low 0.957 | locus YML120C, strain ndi1, active compounds read low 1.03 | locus YML124C, strain tub3, active compounds read low 0.992 | locus YMR058W, strain fet3, active compounds read low 1.02 | locus YMR078C, strain ctf18, active compounds read low 1 | locus YMR125W, strain sto1, active compounds read low 1.04 | locus YMR129W, active compounds read low 1.03 | locus YMR205C, strain PFK2, active compounds read low 1.08 | locus YMR223W, strain ubp8, active compounds read low 0.999 | locus YMR231W, strain pep5, active compounds read low 1.01 | locus YMR307W, strain GAS1, active compounds read low 0.981 | locus YNL067W, strain RPL9B, active compounds read low 1.03 | locus YNL071W, strain lat1, active compounds read low 1.02 | locus YNL183C, strain NPR1, active compounds read low 0.972 | locus YNL209W, strain ssb2, active compounds read low 1.03 | locus YNL233W, strain BNI4, active compounds read low 1.03 | locus YNL248C, strain rpa49, active compounds read low 1.04 | locus YNL250W, strain rad50, active compounds read low 0.988 | locus YNL271C, strain bni1, active compounds read low 0.996 | locus YNL298W, strain CLA4, active compounds read low 1.01 | locus YNL307C, strain MCK1, active compounds read low 1 | locus YNL322C, strain KRE1 (second series), active compounds read low 1.03 | locus YNL322C, strain KRE1, active compounds read low 0.986 | locus YNR049C, strain mso1, active compounds read low 1.02 | locus YNR052C, strain pop2, active compounds read low 0.993 | locus YOL006C, strain TOP1, active compounds read low 1.02 | locus YOL012C, strain htz1 0.701 | locus YOL147C, strain pex11, active compounds read low 0.994 | locus YOR001W, strain rrp6, active compounds read low 1.03 | locus YOR061W, strain CKA2, active compounds read low 0.995 | locus YOR069W, strain VPS5, active compounds read low 0.996 | locus YOR070C, strain gyp1, active compounds read low 1.01 | locus YOR080W, strain dia2, active compounds read low 1.04 | locus YOR083W, strain WHI5, active compounds read low 1.03 | locus YOR106W, strain vam3, active compounds read low 1.07 | locus YOR136W, strain idh2, active compounds read low 1 | locus YOR144C, strain elg1, active compounds read low 0.997 | locus YOR184W, strain ser1, active compounds read low 0.994 | locus YOR231W, strain MKK1, active compounds read low 0.979 | locus YOR265W, strain rbl2, active compounds read low 1.02 | locus YOR270C, strain vph1, active compounds read low 1.1 | locus YOR290C, strain snf2, active compounds read low 0.995 | locus YOR316C, strain cot1, active compounds read low 0.998 | locus YPL051W, strain arl3, active compounds read low 1.02 | locus YPL055C, strain LGE1, active compounds read low 1.01 | locus YPL078C, strain atp4, active compounds read low 1.02 | locus YPL106C, strain sse1, active compounds read low 1.06 | locus YPL240C, strain hsp82, active compounds read low 1.04 | locus YPL256C, strain CLN2, active compounds read low 0.976 | locus YPR119W, strain clb2, active compounds read low 0.991 | locus YPR141C, strain kar3, active compounds read low 0.989 | locus YPR163C, strain tif3, active compounds read low 1 | locus YPR167C, strain met16, active compounds read low 0.989 | strain wtn01, active compounds read low 1.03

From PubChem BioAssay AID1159580 (chemical genetic matrix, 2015)
